Assay results published in PubChem BioAssay AID449762 (Southern Research Specialized Biocontainment Screening …, 2010).
Among all 330,000 compounds or so, about 1,900 (0.58%) were called active. About 4% were inconclusive and are not listed. Not all results are given here. Measured potencies and affinities stand elsewhere. Values without a mark were called inactive. Rule as the data show it: inconclusive = inhibition above about 70% without an active follow-up result; inactive = below that.

test: M. tuberculosis growth inhibition, HTS (AID 449762);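 also: bacterial growth assessed after seven days of incubation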; conditions: M. tuberculosis H37Rv growth inhibition, 7H9 media; at 25 µM; hits give high values

| SMILES | inhibition [%] |
| --- | --- |
| CC1(C)CN(c2cccc(C#N)c2)C1=O | -3.52 |
| CC(=O)OCC1(C)CN(c2ccccc2)N(C(=O)c2ccc(F)cc2)C1=O (stereo not drawn) | 37.7 |
| COc1cccc(CN(C(=O)c2ccccc2Br)C2CCS(=O)(=O)C2)c1 (stereo not drawn) | -0.47 |
| CC1(C)CC(=O)C2=C(C1)NC(Nc1nc3ccccc3o1)=NC21CCCCC1 | -1.05 |
| CC1(C)CC(=O)C2=C(C1)NC(Nc1nc3ccccc3o1)=NC21CCCC1 | -11 |
| O=C(CN1C(=O)c2ccccc2S1(=O)=O)NC1CC2CCC1C2 (stereo not drawn) | -4.11 |
| CN1CCN(c2ccc(NC(=O)CN3CCOCC3)cc2F)CC1 | -4.73 |
| CC(C)CNC(=S)NC(=O)c1ccc([N+](=O)[O-])cc1 | 11.6 |
| C=CCNC(=S)NC(=O)c1csc([N+](=O)[O-])c1 | 18.2 |
| CCn1c(SCC(=O)N/N=C/c2ccccc2OCC(=O)O)nnc1-c1ccc(OC)cc1 | 1.34 |
| Oc1ccc(CN2CCCc3ccccc32)c2cccnc12 | -5.25 |
| Cc1ccccc1NCc1ccc(O)c2ncccc12 | 2.36 |
| Oc1ccc(CNc2ccccc2)c2cccnc12 | -3.76 |
| Cc1cccc(NCc2ccc(O)c3ncccc23)c1 | 14.1 |
| Oc1ccc(CNc2ccc(F)cc2)c2cccnc12 | -1.78 |
| Oc1ccc(CN2CCN(Cc3ccccc3)CC2)c2cccnc12 | 14.4 |
| OCc1ccc(O)c2ncccc12 | 52.4 |
| Cc1cccnc1NCc1ccc(O)c2ncccc12 | 51.8 |
| COc1ccc(S(=O)(=O)N(Cc2ccc(OC)c(OC)c2)Cc2ccco2)cc1 | 12.4 |
| O=C1NNC(=O)C1c1ccccc1 | 0.86 |
| COc1cccc(C2[C@H](C)C3(CCN2C)OCCO3)c1 (stereo partly drawn) | 1.26 |
| C=CCN(C(=O)c1csnn1)C(C(=O)NCc1ccccc1)c1ccccc1F (stereo not drawn) | 5.11 |
| COc1ccc(NC(=S)N2CCC(c3ccccc3)C2)cc1 (stereo not drawn) | 0.04 |
| CCCC(=O)OCC(=O)Nc1ccc([N+](=O)[O-])cc1C#N | 0.66 |
| O=C1CCc2cc(S(=O)(=O)NCCc3ccccc3)cc3c2N1CC3 | -3.75 |

| SMILES | inhibition [%] |
| --- | --- |
| CN1CCN(CC(O)COc2ccc(C(=O)O)cc2)CC1 (stereo not drawn) | 4 |
| COc1ccc(C=O)cc1CN1CCCN(Cc2ccccc2F)S1(=O)=O | 9.36 |
| C=CCc1cc(C)ccc1OCCOCCC(C(=O)OCC)C(=O)OCC | -7.06 |
| C=CCc1cc(OC)ccc1OCCOCCC(C(=O)OCC)C(=O)OCC | -13 |
| O=C(NN=C1CCCC1)c1[nH]c2ccc(Br)cc2c1-c1ccccc1 | 62 |
| Cc1ccc2[nH]c(C(=O)O)c(-c3ccccc3)c2c1 | 6.59 |
| CCOC(=O)Cn1cnc2c(nnn2-c2ccc(C)cc2)c1=O | -14.9 |
| CCC(NC(=O)c1cc(COc2c(F)cccc2F)on1)c1ccncc1 (stereo not drawn) | -2.33 |
| CC(CN1C(C)CCCC1C)OC(=O)c1cccc(F)c1 (stereo not drawn) | 3.14 |
| CC(C)C1CC(CCN)(Cc2ccccc2)CCO1 (stereo not drawn) | 1.79 |
| COc1ccc2cc(C#N)c(N3CCN(C(=O)c4ccccc4C)CC3)nc2c1 | 11.1 |
| COc1ccc2cc(C#N)c(N3CCOCC3)nc2c1 | 3.82 |
| O=S(=O)(CCN1CCSCC1)c1ccc(Cl)cc1 | -12.2 |
| CSCCC(NC(=O)COc1ccccc1)C(=O)N1CCN(C(C)=O)CC1 (stereo not drawn) | 4.67 |
| Cc1ccc(NC(=O)c2c(C)nc3ccccn23)cc1C | -2.44 |
| Cc1nc2ccccn2c1C(=O)N/N=C/c1ccccc1 | -1.76 |
| CCOC(=O)N1CCN(C(=O)COC(=O)Cc2ccc(OC)cc2)CC1 | -5.2 |
| CC(C)CNC(=O)c1cccc(NC(=O)Cc2ccc(Cl)cc2)c1 | -1.92 |
| CCc1nc(C)cn1S(=O)(=O)c1cc(F)ccc1OC | 0.63 |
| Cc1ccc(OS(=O)Nc2cccc3nccnc23)cc1 (stereo not drawn) | 49 |
| Fc1ccc(Nc2cccc3nccnc23)cc1 | 7.88 |
| CNC(=S)NNC(=O)c1cc(-c2cccnc2)nc2ccccc12 | -1.9 |
| COc1ccc(NC(=O)COC(=O)CCc2ccc(S(=O)(=O)N3CCOCC3)cc2)c(OC)c1 | -0.81 |
| Cc1[nH]n(-c2ccccc2)c(=O)c1C(=O)c1ccccc1 | 1.23 |
| Cc1[nH]n(-c2ccccc2)c(=O)c1C(=O)c1ccc(Cl)cc1 | 67.2 |

| SMILES | inhibition [%] |
| --- | --- |
| CCCSc1cc(NCCOC(C)=O)c([N+](=O)[O-])c2nonc12 | 14.4 |
| COC(=O)CCSc1cc(NCCOC(C)=O)c([N+](=O)[O-])c2nonc12 | 27.1 |
| O=c1cc(CO)oc(C(Nc2ccccn2)c2cccc(F)c2)c1O (stereo not drawn) | -4.25 |
| Cc1ccc(-n2ccnc2SCC(=O)c2c(N)n(C3CC3)c(=O)[nH]c2=O)cc1C | -3.24 |
| COc1ccc(OCCCC(=O)OC(C)C(=O)Nc2ccc(NC(C)=O)cc2)cc1 (stereo not drawn) | -25.7 |
| CC(OC(=O)CCC(=O)c1cccs1)C(=O)Nc1ccccc1[N+](=O)[O-] (stereo not drawn) | -1.97 |
| O=C(CC12CC3CC(CC(Br)(C3)C1)C2)Nc1cccc(S(=O)(=O)NC2=NCCC2)c1 | 7.59 |
| CC(C)(C)NC(=S)N1CCn2cccc2C1c1cccnc1 (stereo not drawn) | -4.33 |
| O=C(N/N=C/c1ccc2ncccc2c1)c1cccc([N+](=O)[O-])c1 | 10.3 |
| CCCCNC(=O)CSc1nc2cc3c(cc2c(=O)n1Cc1ccco1)OCO3 | -13 |
| COC(=O)COc1ccc(/C=C2/NC(=O)N(CC(=O)OC)C2=O)cc1 | 0.75 |
| CCN1C(=O)/C(=C/c2ccc(N3CCCC3)cc2)NC1=S | -3.08 |
| CN(CC(=O)Nc1c(Cl)cccc1Cl)C(=O)Cc1cccs1 | -16.5 |
| O=C(Nc1cccc(-c2nc3ccccc3s2)c1)c1cc(=O)c2ccccc2o1 | 10.9 |
| Cn1ncc([N+](=O)[O-])c1C(=O)Nc1cccc(Cl)c1 | -25.5 |
| Cc1nc2c3ccccc3nc(NNC(=O)CCC(=O)N3CCC(C)CC3)n2n1 | -3.15 |
| Cc1nonc1OCCN1CCN(c2ccc([N+](=O)[O-])cc2)CC1 | 9.04 |
| Cc1ccc(S(=O)(=O)Nc2ccc(C(N)=O)cc2)cc1[N+](=O)[O-] | -1.5 |
| CCOC(=O)c1ccc(NC(C)=O)c([N+](=O)[O-])c1 | -9.36 |
| CCCNc1ccc(C(=O)OCC)cc1[N+](=O)[O-] | -11.2 |
| O=C(/C=C/c1ccccc1)N/C(=C/c1ccccc1)C(=O)Nc1cccc(C(=O)O)c1 | -8.21 |
| Nc1cc2c(cc1C(=O)c1ccc(Cl)cc1)OCCO2 | 4.52 |
| O=C(COc1ccc(Cl)cc1Cl)N/N=C/c1cccnc1 | -6.12 |
| COc1cc(OC)cc(C(=O)Nc2ccc(N(C)C)c3ccccc23)c1 | 1.99 |
| CN(C)c1ccc(NC(=O)c2ccncc2)c2ccccc12 | -1.45 |

| SMILES | inhibition [%] |
| --- | --- |
| CCOC(=O)C1=C(C)Nc2nc(C)nn2C1c1ccc(C)cc1 (stereo not drawn) | 5.22 |
| CCCCN(CCCC)Cc1ccc(C(=O)NNC(=O)Nc2ccc(F)cc2)o1 | 4.32 |
| Cc1ccc(S(=O)(=O)NC(CC(C)C)C(=O)N2CCCC2)cc1 (stereo not drawn) | -3.51 |
| CC(=O)Nc1ccc(S(=O)(=O)N[C@@H](C)C(=O)N2CCN(C/C=C/c3ccccc3)CC2)cc1 | -13.2 |
| COc1ccc(-c2ccc(-c3nnn(CC(C)=O)n3)cc2)cc1 | 12.6 |
| COc1cccc(CN(C)C(=O)C(CCSC)NS(=O)(=O)c2ccc3c(c2)OCCO3)c1OC (stereo not drawn) | -2 |
| CCCCn1cnc2c(oc3nc4c(cc32)CCCC4)c1=O | 5.81 |
| Oc1ccc2ccccc2c1N=Nc1ccccc1F | -3.05 |
| Oc1ccc2ccccc2c1/C=N/c1nccs1 | 0.82 |
| CCOC(=O)c1sc(NC(=O)C(OC(C)=O)c2ccccc2)nc1C (stereo not drawn) | -4.59 |
| COc1ccc(OC)c(C(O)C2CCCCN2)c1 (stereo not drawn) | 0.57 |
| O=C(O)c1cc(C(F)(F)F)nc2c(C(F)(F)F)cccc12 | -3.33 |
| Cc1sc2nc(-c3ccc(Br)cc3)oc(=O)c2c1C | 7.29 |
| O=C1[C@@H]2Cc3c([nH]c4ccccc34)CN2C(=O)CN1CCCCCO | -3.43 |
| c1ccc(Nc2ccccn2)nc1 | 4.45 |
| c1ccc(Nc2ccccc2Nc2ccccn2)nc1 | -3.39 |
| O=C(NC1CCS(=O)(=O)C1)/C(=C/c1ccco1)NC(=O)c1ccccc1 (stereo not drawn) | -0.22 |
| CCC[C@H](N[C@@H](CCC)[C@H](O)c1ccccc1)[C@H](O)c1ccccc1 | -2.74 |
| O=C(Nc1ccc(F)cc1)c1ccc(S(=O)(=O)NCC2CCCO2)cc1 (stereo not drawn) | 0.17 |
| Cc1ccc(OCCNC(=O)CCNS(=O)(=O)c2ccc3ccccc3c2)cc1 | 1.14 |
| Cc1nn(C)c(C)c1NC(=O)c1cc2nc(-c3ccco3)cc(C(F)(F)F)n2n1 | -8.4 |
| O=C(Nc1cnn(Cc2ccccc2)c1)c1cc2nc(-c3ccco3)cc(C(F)(F)F)n2n1 | 1.16 |
| COCCCN1C(=O)c2ccc(C(=O)NCCc3ccccc3)cc2C1=O | 0.01 |
